Laboratory results as given in PubChem BioAssay AID504408 (Broad Institute, 2011).
Hit rate of the full screen: of about 300,000 compounds, about 5,200 (1.7%) were called active. The sample holds actives, similar compounds and a random draw of the others, so the mix is not that of the screen. Unmarked numbers belong to inactive results.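 How the source made its calls: active means mean replicate activation of at least 50% with a set share of replicates each reaching 50%; inconclusive means only one of those two conditions met; inactive means mean below 50% and too few replicates reaching it.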

Assay: HSF-1 activators, primary screen, NIH3T3-HGL cells, MG132 stress, luminescence, single point (AID 504408);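 further: 0% = median of the neutral control wells and 100% = twice that signal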
Conditions: NIH3T3-HGL HSF-1 luciferase reporter, MG132, 8 h; at 9 µM; hits give high values; 100% = twice DMSO control signal
Work on `CN(N)c1nc(N2CCCC2)nc(N2CCCC2)n1` yielded an activation of -5.13%. `C=CCOc1ccc(/C=C2/C(=O)ON=C2C)cc1OCC` gave an activation of -6.38%. Compound `CCOC(=O)c1c(C)nc2c(c1C)c(=O)oc1ccccc12` has an activation of 36.6%. Work on `CC1CCC(NC(=O)CNC(=O)c2ccc3ccccc3c2)CC1` (configuration not stated) yielded an activation of 26.1%. For `Cc1ccc(C(=O)OCC(=O)N2CC(C)CC(C)C2)cc1S(=O)(=O)N1CCCCC1` (configuration not stated), the activation was 1.62%. Compound `O=C1CC(c2ccccc2)CC(O)=C1C=NCCN1CCOCC1` (configuration not stated) has an activation of -5.8%. In the case of `Cc1cc(NC(=O)CSCc2ccccc2C)no1`, the activation is reported as 56.3% (active). In the case of `CCOC(=O)CC1C(=O)NCCN1c1nc2c(C)cccn2c(=O)c1/C=C1\SC(=S)N(C(C)CC)C1=O` (configuration not stated), the activation is reported as -29%. For `O=C(COC(=O)CNS(=O)(=O)c1ccc(F)c(F)c1F)NC1CCCC1`, the activation was -12.4%. `Cc1nc2c(c(C)nn2-c2ccccc2)c(C)c1C` gave an activation of -8.62%. For `C=CCOc1cccc(C2C(C(=O)c3ccc(C)o3)=C(O)C(=O)N2c2nnc(C)s2)c1` (configuration not stated), the activation was -4.03%. `Cc1cc(=O)[nH]c(SCC(=O)N2c3ccccc3CC2C)n1` (configuration not stated) showed an activation of -7.41%. `O=C(OCc1nnc(-c2ccccc2)o1)c1cc(=O)[nH]c2ccccc12` showed an activation of -8.33%. With `COc1ccccc1-n1nnnc1S(=O)(=O)Cc1ccc(Cl)cc1` the activation was 235% (active). With `O=C(/C=C/NCc1ccc(F)cc1)c1ccccc1` the activation was 57.4% (active). Compound `Cc1cc(NC(=O)CSC2=NS(=O)(=O)c3cc(Cl)ccc3N2)no1` has an activation of 1.14%. In the case of `Cc1c(NC(=O)CN(C)CC(=O)Nc2ccc(F)c(F)c2F)c(=O)n(-c2ccccc2)n1C`, the activation is reported as 1.95%. With `CCC(=O)Nc1ccc(C(=O)Nc2cc(C)on2)cc1` the activation was 11.5%. Work on `O=C(CN1CCOCC1)Nc1cccc([N+](=O)[O-])c1` yielded an activation of 8.61%. Work on `CC(=C/c1ccccc1)/C=N/NC(=O)c1cc(C)oc1C` yielded an activation of 32%. With `Cc1ccc(N2CCN(c3ccc([N+](=O)[O-])cn3)CC2)c(C)c1` the activation was 14%. In the case of `O=C(NCc1ccccn1)Nc1ccc(Cl)cc1`, the activation is reported as -2.45%. For `Cc1csc(NC(=O)C2=COCCO2)n1`, the activation was 13%. For `Cc1ccc(-c2csc(-c3c[nH]c4ccccc34)n2)cc1`, the activation was 62% (active). Work on `CN(c1ccccc1)S(=O)(=O)c1ccc(Cl)c(C(=O)NCCc2c[nH]c3ccccc23)c1` yielded an activation of -1.41%. Work on `CC(=O)Nc1ccc(NC(=O)C(C)OC(=O)c2ccccc2C(=O)c2ccc(Cl)c([N+](=O)[O-])c2)cc1` (configuration not stated) yielded an activation of 27.5%. `CC(C)CN(C(=O)COC(=O)c1ccc(Cl)c(N)c1)c1c(N)n(Cc2ccccc2)c(=O)[nH]c1=O` showed an activation of -19.5%. Compound `CCOc1cc(C(C(=O)NCC2CCCO2)N(C(=O)Cn2nnc3ccccc32)c2cccc(OC)c2)ccc1O` (configuration not stated) has an activation of -1.11%. For `Cc1sc2ncnc(N3CCC(C(=O)Nc4nc5ccc(Cl)cc5s4)CC3)c2c1C`, the activation was 8.18%. Compound `COC(=O)c1c(C)[nH]c(C(=O)NCCc2ccc(S(N)(=O)=O)cc2)c1C` has an activation of 22.1%. For `COc1ccc(OC)c(CNC(=O)CCc2nc(-c3cccs3)no2)c1`, the activation was -8.19%. In the case of `COc1ccc(/C=C/C(=O)OCC(=O)Nc2cccc(Oc3ccccc3)c2)c(OC)c1`, the activation is reported as 35.6%. For `COc1ccc(S(=O)(=O)N2CCOCC2)cc1NC(=O)CSc1ncnc2ccccc12`, the activation was 72.7% (active). In the case of `CN(Cc1ccccc1F)C(=O)C(Cc1ccccc1)NC(=O)c1ccccc1` (configuration not stated), the activation is reported as -0.838%. Compound `CCOC(=O)c1c(C)[nH]c(C(=O)OCC(=O)c2ccc(OC)cc2OC)c1C` has an activation of -6.52%. Work on `CCC(=O)c1ccc(OCC(=O)OCC(=O)NC2CCCCCC2)cc1` yielded an activation of -11.2%. In the case of `CC(C)COc1ccc(C(=O)OCC(=O)NCCC2=CCCCC2)cc1`, the activation is reported as -2.4%. Work on `Cc1onc(-c2c(F)cccc2Cl)c1C(=O)N(C)CC(=O)Nc1cccc(F)c1` yielded an activation of -3.94%. With `C=CCN1C(=O)C(Cc2ccc(OCC)cc2)SC1=Nc1ccc(C(=O)O)cc1` (configuration not stated) the activation was 58.5% (active). With `O=C1CCc2cc(S(=O)(=O)Nc3ccc(C(F)(F)F)cc3)cc3c2N1CC3` the activation was 15.1%. For `Cc1ccc(S(=O)(=O)N2CCCCC2)cc1C(=O)N(C)CC(=O)Nc1cccc(F)c1`, the activation was 5.46%. In the case of `Cc1cc(NC(=O)CSc2nc3cc(Cl)ccc3c(=O)n2Cc2ccco2)no1`, the activation is reported as 1.94%. In the case of `CN1C(=O)c2ccc(C(=O)Nc3ccc(Br)cn3)cc2C1=O`, the activation is reported as -4.17%. Work on `O=C(CSCc1ccc(Br)cc1)Nc1ccc(S(=O)(=O)N2CCCCCC2)cc1` yielded an activation of 25.6%. With `CC(NC(=O)c1ccccc1SCC(=O)N1CCCC1)c1ccccc1` (configuration not stated) the activation was -5.63%. Work on `CCNc1nc(NCC)nc(N/N=C/c2ccc(O)c(OC)c2)n1` yielded an activation of -8.51%. For `Cc1cc(C(=O)N/N=C/c2ccccc2[N+](=O)[O-])c(C)o1`, the activation was 58.5% (active). For `Cc1ccc(C(=O)C(C)OC(=O)Cc2n[nH]c(=O)c3ccccc23)cc1C` (configuration not stated), the activation was -0.0365%. In the case of `c1cnc(N2CCN(c3ccc4ccccc4n3)CC2)nc1`, the activation is reported as 53.3% (active). For `COc1ccc(S(=O)(=O)Nc2ccc3c(c2)OCO3)cc1Cl`, the activation was -5.83%. Compound `Cc1ccc(S(=O)(=O)N(C)C)cc1NC(=O)COC(=O)/C=C/c1cccs1` has an activation of -10.8%. With `COc1ccc2c(c1)CCc1c(C(=O)N3CCCC3)noc1-2` the activation was 54.9% (active). In the case of `CCN1C(=O)[C@@H]2[C@@H](c3ccc(-c4ccc(OC)cc4)c(OC)c3)N3CCC[C@@]3(C(=O)OC)[C@@H]2C1=O`, the activation is reported as 14.7%. In the case of `O=C1CCCN2N=C(SCC(=O)Nc3ccc(Br)cc3)SC2=N1`, the activation is reported as 112% (active). In the case of `O=c1[nH]c(/C=C/c2cccc(Br)c2)nc2ccccc12`, the activation is reported as 58.9% (active). In the case of `Cc1csc(=O)n1CC(=O)OCC(=O)N(CC(C)C)c1c(N)n(Cc2ccccc2)c(=O)[nH]c1=O`, the activation is reported as 1.95%. With `O=C(Cn1ncc(N2CCCC2)c(Br)c1=O)c1ccc(Cl)cc1` the activation was 75.4% (active). For `Cc1ccccc1CSCC(=O)NC(=O)NC(C)(C)C`, the activation was 5.08%. `Cc1cc(C)c(C)c(S(=O)(=O)Nc2cccnc2)c1C` showed an activation of -8.55%. Compound `O=C(CCCN1C(=O)/C(=C\c2ccco2)SC1=S)Nc1cccc2ccccc12` has an activation of 14.2%. In the case of `Cc1ccc(Cc2nnc(SCC(=O)Nc3ccc(C)cc3C)[nH]c2=O)cc1`, the activation is reported as 0.586%. With `CCOc1ccc(N/C=C/C(=O)c2ccccc2)cc1` the activation was 23.5%. In the case of `COc1ccc(Cl)cc1NC(=O)CCN1CCOCC1`, the activation is reported as -5.06%. With `COc1ccc(C(=O)n2nc(-c3ccc(Cl)cc3)nc2N)cc1OC` the activation was 71.9% (active). For `Cc1ccc(-n2nc3ccc(NC(=O)/C=C/c4ccco4)cc3n2)cc1C`, the activation was 21.6%. `Cc1cc(=O)oc2cc(OC(C)C(=O)NCCc3ccc(S(N)(=O)=O)cc3)ccc12` (configuration not stated) showed an activation of 12.2%. Work on `CCCCn1c(N)c(N(CC(C)C)C(=O)CSc2ccc([N+](=O)[O-])cc2)c(=O)[nH]c1=O` yielded an activation of -6.98%. `CCCc1cc(C(=O)Nc2ccc(Cl)cn2)cs1` gave an activation of 43.8%. In the case of `Cc1ccc(S(=O)(=O)N(CC(=O)N2CCc3ccccc3C2)c2cccc(Cl)c2)cc1`, the activation is reported as 13%. In the case of `CCOC(=O)/C=C/C(=O)OCC(=O)NC(c1ccccc1)c1ccccc1`, the activation is reported as 177% (active). For `COc1ccc(NC(=O)c2cc(-c3cc(OC)c(OC)c(OC)c3)nc3ccccc23)c(OC)c1`, the activation was -3.17%. For `CCOC(=O)C1C(=O)C=C(c2ccc(OC)cc2)CC1c1ccco1` (configuration not stated), the activation was 285% (active). With `Cc1nc2ccccc2c(=O)n1Cc1ccc([N+](=O)[O-])cc1` the activation was 7.48%. In the case of `CCc1c(C)sc(NC(=O)c2ccc(Br)o2)c1C(=O)OC`, the activation is reported as 64.8% (active). `CCc1c(C)sc(NC(=O)c2cccs2)c1C(N)=O` gave an activation of 39.5%. With `COc1ccc(C(C#N)(CC(=O)O)c2cnccn2)cc1OC` (configuration not stated) the activation was -7.73%. `O=C(NCCS(=O)(=O)N1CCN(c2ccccc2)CC1)c1ccco1` showed an activation of 4.49%. `CCCNC(=O)c1onc(CSc2ccc(F)cc2)c1C(=O)NC(C)C` showed an activation of -0.0105%. Work on `CCCCN(C(=O)c1ccc(S(=O)(=O)N2CCOCC2)cc1)C1CCS(=O)(=O)C1` (configuration not stated) yielded an activation of -15%. In the case of `COc1ccc(S(=O)(=O)Nc2ccc3oc(C)c(C(C)=O)c3c2)cc1`, the activation is reported as -13%. With `COc1ccc(C2CC(c3cccs3)=NN2c2ccccc2)cc1` (configuration not stated) the activation was 67.4% (active). Work on `COc1ccccc1OCCCCCCN1CCN(C)CC1` yielded an activation of -3.8%. In the case of `CCCCOC(=O)CCCc1ccc([N+](=O)[O-])cc1[N+](=O)[O-]`, the activation is reported as 65% (active). `Cc1ccc(C(=O)OCc2nc(N)nc(Nc3ccccc3C)n2)cc1` gave an activation of -1.52%. In the case of `Clc1ccc2nc(CSc3ccccc3)cn2c1`, the activation is reported as 70.2% (active). For `O=C(Nc1ccccc1)c1nnsc1S(=O)(=O)c1ccc(Cl)cc1`, the activation was 79.4% (active). For `O=C(Cc1ccccc1)NCc1ccc(F)cc1`, the activation was 20.9%. `COc1ccc(/C=N/NC(=O)c2cc(-c3cccc(C)c3)nc3ccccc23)cc1O` showed an activation of 11.4%. Compound `O=C(COc1ccccc1)Nc1cc2c3c(c1)CC(=O)N3CCC2` has an activation of 5.75%. In the case of `Cc1ccc(S(=O)(=O)N2CCC(C(=O)OCC(=O)N(C)c3ccccc3)CC2)cc1C`, the activation is reported as -10.4%. `CC(=O)Cn1ncc(N2CCOCC2)c(Br)c1=O` showed an activation of -14.8%. For `COc1cccc(CC(=O)Nc2nc(-c3ccc(OC)c(OC)c3)cs2)c1`, the activation was 3.91%. For `O=C1CCCC2=C1C(c1ccccc1)n1c(s/c(=C/c3cccc(F)c3)c1=O)=N2` (configuration not stated), the activation was -4.55%. Work on `CCc1nnc(NS(=O)(=O)c2ccc(NC(=O)c3cccc(OC(F)(F)C(F)F)c3)cc2)s1` yielded an activation of -15.3%. `N#CC1(NC(=O)COC(=O)Cc2n[nH]c(=O)c3ccccc23)CCCCC1` showed an activation of 3.96%. With `Cc1ccc(-n2ncc3c(N4CCN(c5ccc(F)cc5)CC4)ncnc32)c(C)c1` the activation was 57.9% (active). `COc1ccc(-c2csc(NC3OC(=O)c4ccccc43)n2)cc1` (configuration not stated) gave an activation of 20.2%.
